Reference: the supplement of paper PMC6555819

What was measured:
Assay in all cases: PBM binding z-score (relative to random genomic background probes); higher = stronger binding; sequences stand for … in GC…GCGATTGACAGCGTAGAATGAAGG
[1] = tested on: RARg homodimer (NR concentration 270 nM)
Summary of the method: (§1)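 Scanned fluorescence from custom Agilent 4×180K protein-binding microarrays was regression-normalized. Binding z-scores use random background probes as reference. Ligand-free nuclear receptor dimers were incubated on the arrays for 1 h and detected with antibodies against each partner (one per run).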

[2] = tested on: RXRa DBDmut IVT, anti-RXR (DBD mutation: RXRa K156A/R161A, NR concentration 90 nM)
Summary of the method: as §1

[3] = tested on: RXRa homodimer (NR concentration 180 nM)
Summary of the method: as §1

[4] = tested on: THRa homodimer (NR concentration 90 nM)
Summary of the method: as §1

[5] = tested on: VDR homodimer (NR concentration 270 nM)
Summary of the method: as §1

[6] = tested on: RARg:RXRa (NR concentration 270 nM, RXRa partner concentration 90 nM)
Summary of the method: as §1

[7] = tested on: THRa:RXRa (NR concentration 90 nM, RXRa partner concentration 90 nM)
Summary of the method: as §1

Sequence	PBM binding z-score [1]	PBM binding z-score [2]	PBM binding z-score [3]	PBM binding z-score [4]	PBM binding z-score [5]	PBM binding z-score [6]	PBM binding z-score [7]
TAGCCTAGGTCATTCAGGGGCAAGTATAGAAAGC	4.44	2.38	3.47	0.948	2.65		
CCGACGGGGGCAAAGGTTACCATACTCAGTACGA	4.09	3.13		1.02	2.92	6.4	3.88
TATACAGGGTCAAAGGCCAAAGTACGAATGTCGA	5.3	3		0.785	3.3	6.22	3.76
TGTCAAAGTTCAAAGGTGACGTAAGTATCCACAC	6.27	4.5		-0.183	4.97	6.99	3.76
CAAAATAGGTCACAGAGGTCAAAGTCCGTGCGTA	8.18	3.08	8.46	2.2	6.13		4.74
AGTCAAAGGTCATCTAGGTAACGTAAGATATGCT	7.77	3.31		1.42	2.52		4.7
CCTTAGGGGTCACGAGGTTATAGCACGACGAGCG	8.18	4.14		1.8	4.55		4.53
GCTTAAGGGTCAAAGGTTATAGCATGAATAGAAT	7.11	3.54	9.83	-0.296	2.8		4.14
GATACGGGGTCAAGGCCAGAGTACGCGTATTGAT	6.89	4.16		2.04	4.85	7.3	4.23
CGTCAAAGGTCAAGGTAACGTAACAGAAAGCAGC	8.73	3.48		1.83	1.62		4.25
GCTGCGAGGTCAACTGATGGTCAGCTAAAGCTCG	7.44	4.3	7.17	2.9	3.42		4.33
CCGAGAAGGTTACGAGGGGGCATTCAGTGCGAAT	3.13	1.65	3.45	0.555	3.67		4.4
CGTCCAAGGTCATAGGGGGTCAGTGAAGACAGAT	7.83	4.45	7.31	4.24	4.75		5.24
CGAACGAGGTCACCAGGACAGTGAAGAGGTTGGA	7.24	4.32		3.86	3.87	7.15	4.66
CGTCCAAGGTCACAGAGGTCAGTGAATGCCGAGT	8.03	3.92	7.67	3.95	6.67		
ATATGTAGGTCAAGGGTCATTCAGGTTGGTTCGC	6.02	2.84		2.22	4.28	7.22	4.58

Sequence	PBM binding z-score [1]	PBM binding z-score [2]	PBM binding z-score [3]	PBM binding z-score [4]	PBM binding z-score [5]	PBM binding z-score [6]	PBM binding z-score [7]
CTATGTAGGTTAAGGGAGTCATTCAGTTTGAAAG	0.44	0.0971	0.802	-0.282	0.283		0.572
GGAACGAGGTCAAAGTTGATAGCATCTGTCGACG	6.56	4.67		2.61	4.79	6.64	4.12
CCTTAGGGGTCAAGGTTATAGCACGGGTGGTACG	7.42	3.5		1.39	4.22		4.36
TCTAGTCGGTCAAAGGTCACACACTCGAAATGCG	7.3	1.78		2.24	2.75		4.13
TATACGGGGTCAAAGGCCAGAGTACGAATGTCGA	6.78	4.48		1.72	5.21		4.43
CCTCGGAGGTCAACAGGAGGTCAGAGCTGCCAGA	7.73	3.36	7.54	1.81	3.37		4.73
AGAACGAGGTCACGCTGAGTTGATAGCAGAGTAG	7.61	4.36		3.59	5.15		4.37
ATATGTAGGTTAAAGGTCATTCAGGTTGGTTCGC	5.37	2.47		1.97	5.11	6.81	4.31
TCTAGTTGGTCAAAGGTCACGCACTCGAAATGCG	7.23	1.92	8.9	2.52	3.12		4.31
CCTTAGGGGTCACTGACAGGTTATAGCATTTGGA	7.67	4.43		0.822	3.55		4.27
CAAACAAGGTCACGAAAGGTCAAAGTCGAATGAC	9.5	4.12		3.65	5.74		5.17
AATACGGGGTCATCGTAGGCCAGAGTACGCACAG	7.15	4.86		2.62	6.13		4.99
CAAACCAGGTCAAAGGTCAAAGTCGAGCCAACCA	7.49	3.71		2.57	3.91	8.97	5.07
CGTCAAAGTTCAACTAAGGTCACGTAAAGCACGC	8.89	4.75	7.65	5.58	6.52		
ACTTACGGGTCAACGAGGTCATAGCACGCGTATA	6.95	3.65		3.64	7.5	7.14	
